# Screening data as filed in PubChem BioAssay.
# Most compounds without a hit are left out; they make up all but 7.2% or so of the library.
# SNCA expr inhib: reduces expression of the alpha-synuclein gene; HEK-293 SNCA-luciferase knock-in, luminescence, 24 h; hit rate 0.17% among 140,000; Potency, µM (top dose mostly 57.2 µM), without a hit: at the highest dose activity change, negative = inhibition, most hits filed as inhibitors;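 note: plate controls were DMSO cells for no effect and cell-free wells for full effect; nearly all actives have a fitted effect of over 45% in size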
# NIH3T3 tox: cytotoxic compounds in NIH 3T3 cells; NIH 3T3 viability, CellTiter-Glo ATP luminescence, 48-72 h; Potency, µM (series often up to 96.7 µM), for the others: top-dose activity change, negative = cytotoxicity, most hits filed as inhibitors; hit rate 4.3% among 94,000; note: nearly all actives have a fitted effect of over 55% in size
#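 Luminescent ATP readout (CellTiter-Glo, 10 min RT) after 48 or 72 hr compound exposure of NIH 3T3 cells seeded at 400 cells/well in 1536-well format; quantitative HTS.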
# HEK293 viab: counter-screen for SNCA expression inhibitors: cell viability; HEK-293-SNCA-luc viability, GF-AFC fluorescence, 24 h; Potency, µM (highest dose often 57.1 µM), inactives show at the top dose activity change, negative = cytotoxicity, hits mostly cytotoxic; hit rate 0.12% among 150,000; AID 1671193;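 note: 0% = DMSO-treated cells and -100% = medium-only wells without cells; nearly all actives have a fitted effect of over 30% in size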
#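 HEK-293-SNCA-luc cells (1500/well) plated 24 h, then exposed 24 h to a dilution series; GF-AFC added 30 min at 37C, fluorescence 405/540 nm; normalised to medium-only and DMSO wells, Hill fit.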
# NPR1 antag: antagonists of human natriuretic peptide receptor Npr1; AID 1347048; Potency, µM (series often up to 46.3 µM), for the others: at the top dose activity change, negative = inhibition, actives largely listed as inhibitors; hit rate 1.6% among 76,000; HEK293 hNpr1 GloSensor cGMP, ANP-stimulated luminescence; P16066; calls by dose curve; note: nearly all actives have a fitted effect of over 60% in size
#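 Compound pre-incubated 30 min at room temperature on GloSensor-loaded HEK293 cells stably carrying hNpr1 and the pGS-40F cGMP biosensor. Stimulation uses hNppA at 0.1 nM final; luminescence is taken at baseline and 20 min post-agonist.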
# Luciferase inh: inhibitors of firefly (Photinus pyralis) luciferase | P08659 | Potency, µM (doses to about 115 µM), hits mostly inhibitors | AID 1347043 | purified P. pyralis luciferase, luminescence, biochemical | hit rate 2.5% among 76,000; note: nearly all actives have a fitted effect of over 65% in size
#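 Luminescence read by CCD imager after adding enzyme (10nM final) to wells holding compound, titrated in qHTS. Substrates 10uM each D-luciferin and ATP; buffer 50mM Tris acetate pH 7.5, 10mM Mg acetate, Tween-20, BSA.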
# HEK293 tox: kills HEK 293 cells; hit rate 6.6% among 94,000; Potency, µM (doses to about 115 µM), for the others: top-dose activity change, negative = cytotoxicity, actives largely listed as inhibitors; HEK 293 viability, ATP luminescence (CellTiter-Glo), 48-72 h; AID 1345083; note: nearly all actives have a fitted effect of over 60% in size
#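 HEK 293 seeded at 250 cells/well receive compound via pintool. After 48 or 72 hr at 37 degree Celsius, 5% CO2 and 95% humidity, CellTiter-Glo is dispensed and luminescence read following 10 min at room temperature.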
# The depositor's hits bear a star; i = inactive; ? = inconclusive; . = not tested or not shown; [ ] = dose if it differs, or a comment. Unless noted, calls come from the whole dose curve; as a rule, active = well fitted curve in the direction sought with a large enough effect; inconclusive = small, poorly fitted or top-dose-only effect, or another doubt; inactive = no such curve, though single readings can be large; an effect the other way counts as inactive or inconclusive. Unless noted, % is set by controls: 0 for no effect and ±100 for the full control effect; potency is the fitted concentration of half-maximal effect.
SMILES,SNCA expr inhib,NIH3T3 tox,HEK293 viab,NPR1 antag,Luciferase inh,HEK293 tox
CCCn1c(C)cnc1CCNC(=O)CCC1CCCC1,20%,-2%,4%,4%,i,-6%
Cc1nc(C)c(C(=O)N2CCc3onc(-c4cccc(F)c4)c3C2)s1,18%,?,-12%,5%,i,-25%
CCCNC(=O)c1cccc2c1CCN2S(=O)(=O)c1ccc(OC)cc1,-9%,-22%,3%,?,i,?
CN(C)c1cccc(NC(=O)Cc2c[nH]c3ncc(-c4cccnc4)cc23)c1,-5%[87.6 µM],?,-16%[87.6 µM],-25%[70.6 µM],i,?
CNc1cccnc1OC1CCN(S(=O)(=O)Cc2ccccc2)C1 (configuration not stated),22%,i,5%,4%,i,13%
CC(C)C[C@@H]1N[C@H](C(=O)NCc2ccco2)Cc2cn(Cc3nccn3C)c3cccc1c23,3%,?,-3%,-13%,i,32µM*
OCCC1CN(Cc2cccn2-c2ccccn2)CCN1Cc1cccs1 (configuration not stated),-6%,i,7%,-1%,i,-10%
CN1C[C@@H](NC(=O)Nc2ccc(C(F)(F)F)cc2)C[C@H]1c1nc(-c2ccc(Cl)cc2)no1,?,8.9µM*,-26%,?,i,20µM*
CSc1ccc(-c2cccc(C(=O)NCCN[S+](=O)([O-])c3cccc(C(F)(F)F)c3)c2)cc1,?,?,11%[12.5 µM],.,.,?
COc1cccc(CN2CC3(CCN(C)C3)c3cc(C(=O)NC4CCCCC4)ccc32)c1 (configuration not stated),?,25µM*,-7%[87.6 µM],-10%[70.6 µM],i,56µM*
CC1(CCCCc2ccccc2)COc2ccc(C(=O)NC3CCC(O)CC3)cc2N1 (configuration not stated),?,79µM*,-6%[87.6 µM],-5%[70.6 µM],i,71µM*
O=C(C1CCCN1C(=O)c1ccccc1)N1CCC(c2nc3ccncc3[nH]2)CC1 (configuration not stated),-2%,-14%,4%,.,.,0%
CC(Cn1cccn1)C(=O)N1CCC(Oc2ccccc2)(C(=O)O)CC1 (configuration not stated),-11%,-11%,2%,4%,i,i
O=C(c1ccc(F)cc1)N1CCC(Cc2nc(C3CCOCC3)no2)CC1,?,?,-2%,?,i,?
CNC(=O)CCn1ncc2cc(OCc3ccccc3-c3ccsc3)ccc21,-1%[87.6 µM],?,-15%[87.6 µM],0%[70.6 µM],50µM*,89µM*
CCNC(=O)N1CCOc2ccc(CCC(=O)Nc3ccc(F)cc3F)cc2C1,39%,-30%,-4%[12.5 µM],?,i,40µM*
Cc1noc(C)c1-c1cc2c(cc(C)n2C)c(Nc2ccncn2)n1,26%[87.6 µM],20µM*,-1%[87.6 µM],-18%[70.6 µM],i,?
CCN1CCC(CCNC(=O)C2CCCN(C(=O)c3ccccc3)CCC(=O)NCC2)CC1 (configuration not stated),-9%,i,2%,-1%,i,i
Cc1noc(C)c1[S+](=O)([O-])NCCNC(=O)c1ccc(-c2cccc(C(F)(F)F)c2)cc1,.,35µM*,.,.,.,?
COc1cccc(NC(=O)Cn2c(N3CCc4ccccc4C3)nc(C)cc2=O)c1,?,22µM*,?,?,i,20µM*
CS(=O)c1ccc(-c2nc(-c3ccc(F)cc3)c(-c3ccncc3)[nH]2)cc1 (configuration not stated),12µM*,.,8%,.,.,.
CC(C)CN(CC(C)C)C[C@H]1O[C@H](Cc2cc(COc3ccccc3)on2)CC[C@@H]1O,76%[87.6 µM],100µM*,-13%[87.6 µM],5%[70.6 µM],i,100µM*
CS(=O)(=O)N(Cc1ccccc1)c1ccc(C(=O)Nc2cccc(Cl)c2)cc1,-14%,.,6.3µM*,.,.,.
COc1ccccc1-c1cccc(CN2CCCC(C(=O)N3CCCC(C)C3)C2)c1 (configuration not stated),?,?,-7%,.,.,40µM*
COc1ccc(C(=O)N2CCC(Oc3ccc(-c4noc(C(C)C)n4)cc3)C2)cc1 (configuration not stated),22%,?,-6%,?,i,40µM*
SMILES,SNCA expr inhib,NIH3T3 tox,HEK293 viab,NPR1 antag,Luciferase inh,HEK293 tox
CCCOc1cccc(-c2cc3c(cc2OC)C(CO)CC(C)(C)CO3)c1 (configuration not stated),.,32µM*,.,.,.,35µM*
CC1=C[C@@H](CN2CCN(CCO)CC2)[C@H](C(C)C)C[C@H]1Cc1nnc(Cc2c[nH]c3ccccc23)o1,?,28µM*,-29%,-17%,i,?
CC(C)CNC(=O)c1coc(COc2ccc3c(c2)C(c2cccc(F)c2)N(C(=O)C2CC2)CC3)n1 (configuration not stated),?,13µM*,?,?,i,14µM*
O=C(NC1CN(c2ccnc3ccnn23)C1)C1CC1,29%[87.6 µM],-4%[138 µM],-1%[87.6 µM],.,.,0%[172 µM]
O=C(C1CCCN(c2nccc(Nc3ccccc3F)n2)C1)N1CCCC1 (configuration not stated),-29%,32µM*,-19%[12.5 µM],.,.,45µM*
COc1ccc(-c2cc(-c3cnn(C)c3)cn3cncc23)cn1,-23%[87.6 µM],?,-3%[87.6 µM],-13%[70.6 µM],i,?
CC(=O)Nc1cccc(OCc2nnc(C(=O)N3CCC[C@@H]3C(c3ccccc3)c3ccccc3)n2-c2ccccc2)c1,-13%,?,?,-18%,i,?
COc1ccc2[nH]c(C[C@@H]3C[C@@H](C(C)C)[C@H](CNC(=O)c4cccnc4)C=C3C)nc2n1,?,?,?,-23%[70.6 µM],i,56µM*
CCOc1ccc(CN2CCOc3ccc(C(=O)NCc4ccccc4F)cc3C2)cc1,-19%,?,-29%,?,i,40µM*
Cc1ccc(NC(=O)N[C@@H]2C=C(C(=O)N[C@@H](Cc3cccs3)C(N)=O)C[C@@H](O)[C@@H]2O)cc1,5%,0%,-12%,2%,i,i
O=C(NCCc1ccccc1)c1cn2cc(-c3ccc(C(F)(F)F)cc3)sc2n1,17%,-12%,2%,.,.,-4%
COCCN1CCOc2nc(-c3cccc(OC(F)(F)F)c3)ncc2C1=O,4%[87.6 µM],?,-12%[87.6 µM],-24%[70.6 µM],16µM*,?
CNC(=O)CCn1ncc2cc(OCc3ccccc3-c3cc(Cl)ccc3OC)ccc21,-28%,?,-17%,-11%,i,?
O=C(NCc1ccncc1)[C@@H]1C[C@@H](c2ccc(F)cc2)N(Cc2ccccc2)C1,-15%[87.6 µM],-16%[138 µM],-13%[87.6 µM],2%[70.6 µM],i,?
